From PubChem BioAssay (EPA / NIEHS)
Where “and” joins values, the source holds several entries; their conditions need not be identical. Equal entries are not always repeated. More than one record can exist for a structure, and the calls need not agree. Calls of active or inactive are those of the source. Rule for the calls: active = hit-call score of the fitted dose curve at least 0.9, where 1 is the maximum; inactive = score below 0.9.

How the values were obtained:
[1] = APR_HepG2_P-H2AX_72hr: Apredica 72-hour HepG2 Assay for H2AX Phosphorylation (AID 2282916); conditions: imaging, actives raise or lower the signal;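 note: phospho-histone H2A.x immunostain intensity per cell marking DNA damage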
In short: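 Human hepatoma HepG2 cells are dosed across ten concentrations (0.39 to 200 uM, 0.5% v/v DMSO) and incubated 72 hr. Phospho-histone H2A.x is then detected by antibody staining alongside c-Jun and Hoechst, and quantified by automated fluorescence imaging.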

[2] = APR_HepG2_MitoMembPot_72hr: Apredica 72-hour HepG2 Assay for Mitochondrial Membrane Potential (AID 2282917); conditions: imaging, actives raise or lower the signal
In short: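 HepG2 cells exposed 72 h to compounds at 0.39–200 uM (0.5% v/v DMSO, duplicates); MitoTracker Red CMXRos 250 nM loaded 30 min before 3.7% formaldehyde fixation, imaged by HCS fluorescence. Bidirectional fit versus DMSO.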

[3] = APR_HepG2_MitoticArrest_72hr: Apredica 72-hour HepG2 Assay for Mitotic Arrest (AID 2282918); conditions: high-content imaging, actives raise or lower the signal
In short: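 HepG2 cells were exposed for 72 hr to compound at 0.39–200 uM (10 concentrations, duplicate) in 0.5% v/v DMSO, fixed in 3.7% formaldehyde, immunostained for phospho-histone H3 with Hoechst 33342 and imaged by high-content fluorescence; bidirectional fits versus DMSO.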

[4] = APR_HepG2_P-H2AX_24hr: Apredica 24-hour HepG2 Assay for H2AX Phosphorylation (AID 2282920); conditions: high-content imaging, actives raise or lower the signal
In short: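 HepG2 human liver cells were exposed for 24 hr to compounds at 0.39–200 uM in duplicate, with 0.5% v/v DMSO final. Fixed cells were immunostained for phospho-histone H2A.x plus Hoechst 33342, imaged by HCS fluorescence, and fitted bidirectionally against DMSO.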

[5] = APR_HepG2_StressKinase_72hr: Apredica 72-hour HepG2 Assay for Stress Kinase (AID 2282921); conditions: HepG2 stress kinase (phospho-c-Jun) imaging, actives raise or lower the signal
In short: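 After a 72 h compound treatment spanning 0.39 to 200 uM, formaldehyde-fixed cells are labelled for phosphorylated c-Jun and nuclei, imaged by automated fluorescence microscopy, and activity is fitted in both directions relative to DMSO controls.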

[6] = APR_HepG2_p53Act_72hr: Apredica 72-hour HepG2 Assay for p53 Activation (AID 2282923); conditions: high-content imaging, actives raise or lower the signal;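 note: average cellular p53 protein immunofluorescence intensity in HepG2 cells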
In short: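 Imaging-based endpoint: after 72 hr compound exposure (up to 200 uM, 0.5% DMSO), fixed and permeabilized monolayers were labelled with anti-p53 antibody and imaged; signal change in either direction was fitted relative to DMSO controls.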

[7] = APR_HepG2_MitoMass_72hr: Apredica 72-hour HepG2 Assay for Mitochondrial Mass (AID 2282924); conditions: high-content imaging, actives raise or lower the signal;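 note: MitoTracker Red CMXRos stain intensity per cell imaged as mitochondrial mass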
In short: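 Steps: treat HepG2 72 hr (0.39–200 uM, duplicate wells); load MitoTracker Red CMXRos, 250 nM, 30 min; fix with 3.7% formaldehyde, permeabilise with 0.5% Triton X-100; capture images, nuclei via Hoechst 33342; fit bidirectionally against DMSO.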

[8] = APR_HepG2_NuclearSize_72hr: Apredica 72-hour HepG2 Assay for Nuclear Size (AID 2282925); conditions: high-content imaging, actives raise or lower the signal
In short: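 Compounds (0.39–200 uM, final DMSO 0.5%) were applied to HepG2 for 72 hr. Cells were then formaldehyde-fixed, permeabilized and labelled with Hoechst 33342. Nuclear diameter was quantified from six images per well.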

[9] = ATG_CRE_CIS: Attagene CIS-FACTORIAL HepG2 Assay for human cAMP Responsive Element (CRE) binding protein 3 (AID 2282926); conditions: HepG2 CRE cis-reporter, Attagene multiplexed mRNA; actives raise or lower the signal
In short: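 Capillary electrophoresis of 6-FAM-labelled, HpaI-digested PCR products quantified reporter transcripts. These came from HepG2 transiently transfected with cis-element reporters and exposed to test chemicals for 24 hours, with DMSO defining baseline activity.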

[10] = ATG_CMV_CIS: Attagene CIS-FACTORIAL HepG2 Assay for human CMV (Internal Marker) (AID 2282928); conditions: HepG2 CMV promoter reporter, transcription factor profiling; actives raise or lower the signal;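 note: endpoint acts as a background internal control marker rather than a target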
In short: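 Bidirectional fits against DMSO are applied to reporter mRNA, read by RT-PCR with capillary electrophoresis, from HepG2 cells exposed 24 h. The endpoint serves as an internal CMV background marker within the cis-factorial reporter panel.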

[11] = ATG_DR4_LXR_CIS: Attagene CIS-FACTORIAL HepG2 Assay for human Liver X Receptor (LXR), DR4 submotif (AID 2282929); conditions: HepG2 Attagene DR4 cis-reporter, mRNA transcription; actives raise or lower the signal
In short: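 After transient transfection with multiplexed cis-promoter reporter units, HepG2 cells received test chemicals for 24 h. Reporter mRNA induction, detected by fluorescence after RT-PCR and capillary electrophoresis, was scored relative to DMSO.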

[12] = biological target: Aryl hydrocarbon receptor (Homo sapiens) (UniProt P35869); assay: ATG_Ahr_CIS: Attagene CIS-FACTORIAL HepG2 Assay for human Aryl Hydrocarbon Receptor (Ahr) (AID 2282930); conditions: HepG2 AhR cis-factorial reporter transcription; actives raise or lower the signal
Sequence of Aryl hydrocarbon receptor (Homo sapiens) (P35869 whole entry, looked up): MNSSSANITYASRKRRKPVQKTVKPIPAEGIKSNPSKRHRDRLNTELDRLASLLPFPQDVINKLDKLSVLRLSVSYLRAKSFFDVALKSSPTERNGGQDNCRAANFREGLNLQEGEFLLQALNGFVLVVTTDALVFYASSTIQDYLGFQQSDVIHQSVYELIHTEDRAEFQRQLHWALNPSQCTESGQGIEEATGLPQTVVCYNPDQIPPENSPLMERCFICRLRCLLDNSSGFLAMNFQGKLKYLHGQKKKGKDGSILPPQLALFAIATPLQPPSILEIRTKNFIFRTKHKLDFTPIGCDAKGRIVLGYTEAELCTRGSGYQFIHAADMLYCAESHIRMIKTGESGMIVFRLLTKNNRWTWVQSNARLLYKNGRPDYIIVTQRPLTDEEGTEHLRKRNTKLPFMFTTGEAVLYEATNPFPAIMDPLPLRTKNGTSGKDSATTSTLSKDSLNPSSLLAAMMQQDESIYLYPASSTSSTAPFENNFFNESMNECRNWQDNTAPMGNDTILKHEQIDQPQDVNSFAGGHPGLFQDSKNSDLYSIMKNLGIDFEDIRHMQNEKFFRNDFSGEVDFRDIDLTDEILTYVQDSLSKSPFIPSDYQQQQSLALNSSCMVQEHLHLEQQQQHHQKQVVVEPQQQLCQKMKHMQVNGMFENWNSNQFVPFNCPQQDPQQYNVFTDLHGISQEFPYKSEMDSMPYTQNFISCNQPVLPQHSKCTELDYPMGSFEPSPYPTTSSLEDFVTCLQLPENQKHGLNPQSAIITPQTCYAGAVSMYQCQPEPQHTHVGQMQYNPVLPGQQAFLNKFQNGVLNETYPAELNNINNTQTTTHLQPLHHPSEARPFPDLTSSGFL
In short: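 Values derive from bidirectional fitting against DMSO negative control. Underlying signal: cis-element reporter mRNA in transiently transfected HepG2, harvested 24 h post-dose and measured by RT-PCR plus capillary electrophoresis.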

[13] = ATG_AP_1_CIS: Attagene CIS-FACTORIAL HepG2 Assay for human Activator Protein 1 (AP-1) (AID 2282931); conditions: HepG2 Attagene cis-factorial AP-1 reporter mRNA; actives raise or lower the signal
In short: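 After 24 h incubation with test chemical, RNA from transfected HepG2 cells was reverse-transcribed, amplified, fluorescently labelled and digested before capillary electrophoresis. Reporters were driven by cis-regulatory promoters; activity fitted bidirectionally versus DMSO.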

[14] = ATG_AP_2_CIS: Attagene CIS-FACTORIAL HepG2 Assay for human Activator Protein 2 (AP-2) (AID 2282932); conditions: HepG2 AP-2 cis-reporter, Attagene transcription factor profiling; actives raise or lower the signal
In short: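 Cells (HepG2) transfected with promoter-driven reporter constructs, treated 24 h. Total RNA reverse-transcribed, reporter cDNA PCR-amplified, FAM-labelled by primer extension, digested, resolved by capillary electrophoresis. Activity fitted both directions versus DMSO.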

[15] = ATG_BRE_CIS: Attagene CIS-FACTORIAL HepG2 Assay for human Bone Morphogenetic Protein (BMP) Response Element (BRE) (AID 2282933); conditions: HepG2 BMP response element reporter, Attagene transcription factor profiling; actives raise or lower the signal
In short: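 HepG2 cells transiently transfected with CIS reporter units (endogenous TF activity, BMP response element), dosed 24 h. Reporter mRNA quantified by RT-PCR, fluorescent labelling and capillary electrophoresis; bidirectional fit vs DMSO baseline.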

[16] = biological target: Retinoic acid receptor alpha (Homo sapiens) (UniProt P10276); assay: ATG_DR5_RAR_CIS: Attagene CIS-FACTORIAL HepG2 Assay for human Retinoic Acid Receptor Alpha (RARE), DR5 submotif (AID 2282934); conditions: HepG2 Attagene cis-factorial RARE DR5 reporter, mRNA; actives raise or lower the signal
Sequence of Retinoic acid receptor alpha (Homo sapiens) (P10276 whole entry, looked up): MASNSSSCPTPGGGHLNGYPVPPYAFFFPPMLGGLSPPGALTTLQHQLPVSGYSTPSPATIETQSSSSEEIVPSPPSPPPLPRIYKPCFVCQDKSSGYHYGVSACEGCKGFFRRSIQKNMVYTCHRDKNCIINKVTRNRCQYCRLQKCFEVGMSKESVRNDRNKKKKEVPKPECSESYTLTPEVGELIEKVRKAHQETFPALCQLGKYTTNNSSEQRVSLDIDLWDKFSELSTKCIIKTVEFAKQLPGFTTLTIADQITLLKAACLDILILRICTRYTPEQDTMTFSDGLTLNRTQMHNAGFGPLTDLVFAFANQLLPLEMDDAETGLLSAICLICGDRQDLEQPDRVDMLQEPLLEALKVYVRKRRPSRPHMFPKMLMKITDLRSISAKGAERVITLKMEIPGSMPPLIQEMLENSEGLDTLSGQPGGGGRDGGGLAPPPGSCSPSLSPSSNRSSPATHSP
In short: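 Endpoint fitted in both directions relative to DMSO as negative control. It reflects DR5 cis-element reporter mRNA induction in transiently transfected HepG2 cells, measured 24 h after dosing through RT-PCR and fluorescent capillary electrophoresis.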

[17] = APR_HepG2_CellLoss_72hr: Apredica 72-hour HepG2 Assay for Cell Loss (AID 2282915); conditions: high-content imaging
In short: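 HepG2 cells were exposed for 72 hr to compounds at 0.39–200 uM (ten concentrations, duplicate) in 0.5% v/v final DMSO. Nuclei were stained with Hoechst 33342 after 3.7% formaldehyde fixation, imaged at 20x, and counted; fits bidirectional versus DMSO.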

[18] = biological target: CCAAT/enhancer-binding protein beta (Homo sapiens) (UniProt P17676); assay: ATG_C_EBP_CIS: Attagene CIS-FACTORIAL HepG2 Assay for human CCAAT/Enhancer Binding Protein (C/EBP) beta (AID 2282927); conditions: HepG2 Attagene cis-factorial transcription factor reporter; actives raise or lower the signal
Sequence of CCAAT/enhancer-binding protein beta (Homo sapiens) (P17676 whole entry, looked up): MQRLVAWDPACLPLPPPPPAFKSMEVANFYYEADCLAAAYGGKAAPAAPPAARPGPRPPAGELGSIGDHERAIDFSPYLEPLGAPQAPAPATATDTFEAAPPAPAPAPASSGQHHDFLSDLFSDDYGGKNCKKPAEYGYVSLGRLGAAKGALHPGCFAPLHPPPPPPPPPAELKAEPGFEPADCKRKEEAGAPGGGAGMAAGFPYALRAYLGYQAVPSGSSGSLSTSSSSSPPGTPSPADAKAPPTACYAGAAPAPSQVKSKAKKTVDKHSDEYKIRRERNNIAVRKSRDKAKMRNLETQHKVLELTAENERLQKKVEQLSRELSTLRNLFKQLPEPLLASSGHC
In short: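 Following a 24 h incubation with test chemical, transfected HepG2 cells yielded RNA whose reporter transcripts were quantified by RT-PCR and fluorescent capillary electrophoresis, with DMSO serving as baseline for bidirectional fitting.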

Measured: AC50

Oc1ccc(Cl)cc1Cc1ccccc1
inactive: [1] | [2] | [3] | [4] | [5] | [6] | [7] | [8] | [9] | [10] | [11] | [12] | [13] | [14] | [15] | [16]
active: [1] 112 µM and 122 µM and 34.5 µM | [2] 116 µM and 35.4 µM and 66.2 µM | [4] 114 µM [middle of 4 runs] | [5] 113 µM and 122 µM and 34.3 µM | [6] 111 µM and 125 µM | [7] 88 µM | [8] 110 µM | [9] 13.4 µM | [10] 15.2 µM | [11] 11.2 µM and 14.2 µM and 13.4 µM | [13] 12.7 µM | [14] 17.6 µM | [15] 9.67 µM

O=S(=O)(O)C(F)(F)C(F)(F)C(F)(F)C(F)(F)C(F)(F)C(F)(F)C(F)(F)C(F)(F)F
active: [17] 111 µM [middle of 5 runs] | [1] 104 µM and 9.71 µM and 107 µM | [4] 108 µM [middle of 4 runs] | [5] 111 µM and 107 µM | [6] 5.6 µM and 106 µM | [9] 142 µM and 53.4 µM | [10] 61.4 µM and 191 µM and 89.9 µM | [12] 180 µM and 40.3 µM | [13] 26.9 µM [middle of 8 runs] | [14] 140 µM and 26.8 µM
inactive: [1] | [2] | [3] | [4] | [5] | [6] | [7] | [9] | [18] | [10] | [11] | [12] | [13] | [14] | [15]
